# Compound activity as filed in PubChem BioAssay.
# CDK5 inh: blocks human CDK5/p35 kinase activity. Recombinant CDK5/p35, ADP-Glo luminescence, 60 min. Q00535+Q15078. 330,000 tested, 0.01% active. inhibition, % at 10 µM;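 active = highest replicate inhibition of at least 50% and at least 75% of replicates reaching 50%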;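 also: plate controls were DMSO neutral control for no effect and GW8510 at 10 µM for full effect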
# ALR inh: blocks human ALR sulfhydryl oxidase activity | inhibition, % (concentration not given with the values) | purified ALR, DTT oxidation, H2O2 HRP-luminol luminescence | AID 485317 | 290,000 tested, 3.8% active;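 active = mean replicate inhibition above about 79%, with every replicate also reaching it, limit read from the data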
# Target sequence (P55789 whole entry, looked up): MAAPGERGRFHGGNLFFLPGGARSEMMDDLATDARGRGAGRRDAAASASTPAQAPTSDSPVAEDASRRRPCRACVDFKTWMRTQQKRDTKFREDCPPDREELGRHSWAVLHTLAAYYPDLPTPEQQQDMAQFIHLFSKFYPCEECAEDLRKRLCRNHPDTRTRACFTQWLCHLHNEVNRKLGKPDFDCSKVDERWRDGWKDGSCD
# CASP6 VEID inh: inhibitors of human caspase-6; purified caspase-6, Z-VEID-R110 cleavage fluorescence; inhibition, % at 12.5 µM; 350,000 tested, 0.53% active;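 active = mean inhibition across replicates at least about 35%, with every replicate also reaching that limit, limit read from the data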;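 also: 0% = median of neutral control wells and 100% = no fluorescence left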
# Target sequence (P55212 24-179 limits assumed): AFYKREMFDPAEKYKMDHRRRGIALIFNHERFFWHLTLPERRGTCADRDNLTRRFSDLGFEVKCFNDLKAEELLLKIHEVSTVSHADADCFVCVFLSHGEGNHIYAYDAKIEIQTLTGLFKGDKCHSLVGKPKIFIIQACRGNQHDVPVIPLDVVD
# Target sequence (P55212 194-293 limits assumed): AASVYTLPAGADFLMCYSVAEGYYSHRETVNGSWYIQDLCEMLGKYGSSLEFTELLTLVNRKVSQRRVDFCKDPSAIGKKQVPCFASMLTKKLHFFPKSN
# Glyco luc inh: N-linked glycosylation inhibition. D54 ERlucT glycosylation luciferase reporter, 24 h; percent of 100 nM tunicamycin response. 360,000 tested, 0.23% active. reporter increase, % at 12.5 µM. AID 588692;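 active = mean luciferase reporter signal, scaled so untreated is 0 and the glycosylation-blocking control 100, at or above a set limit in every replicate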;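 also: luciferase carries N-glycosylation sites so blocking glycosylation raises the light; 0% = median of neutral control wells and 100% = median of 100 nM tunicamycin wells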
# NSD2 HMT inh: inhibitors of human histone methyltransferase NSD2; O96028; NSD2 peptide methylation, AlphaScreen, 120 min; inhibition, % at 12.5 µM; 310,000 tested, 0.54% active; in the data active = inhibition above about 50%
# SUMO Mot1 rescue: blocks SUMOylation pathway, rescuing yeast Mot1-301 growth; S. cerevisiae Mot1-301 growth rescue, ATP luminescence, 38.5C; percent above DMSO median, 100 means doubled; growth rescue, % at 18.8 µM; 320,000 tested, 1% active;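 active = every valid replicate shows activation above 250% relative to neutral control wells; inactive = the rest, any valid replicate at or below 250%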;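 also: OY570 slx delta 5 strain wells were the positive control but not used for scaling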
# * = called active by the depositor; / = not tested or not shown. Most compounds without a hit are left out; they make up all but 3.9% or so of the library.
SMILES,CDK5 inh,ALR inh,CASP6 VEID inh,Glyco luc inh,NSD2 HMT inh,SUMO Mot1 rescue
O=C(C[C@@H]1C=C[C@H](NC(=O)Nc2ccc3c(c2)OCO3)[C@@H](CO)O1)NCc1ccc(Cl)cc1,/,/,0,/,/,/
COc1ccc(NC2CCCN(C(=O)Cn3ccc(C)n3)C2)cc1OC (centres undefined),2,99*,7,6,4,350
Cc1sc2ncnc(N/N=C/c3ccccc3O)c2c1C,1,91*,/,-12,-1,146
CCOc1cc(/C=C/c2cc(C(=O)O)c3ccccc3n2)ccc1O,-1,89*,/,-5,0,6
COc1cc(SC)ccc1C(=O)Nc1c(Cl)cncc1Cl,2,77*,-1,1,-6,-2
CCCCOc1ccc(C(=O)OCC(=O)N2CCOCC2)cc1,-1,-1,61*,0,-4,3
O=C(C[C@H]1C=C[C@H](NC(=O)CN2CCOCC2)[C@@H](CO)O1)NCCc1ccncc1,/,/,3,/,/,/
O=C(O)CC/C(=C\c1cc([N+](=O)[O-])ccc1Cl)c1nc2ccccc2s1,/,96*,/,1,2,9
CCOc1ccc(CSC(=N)N)cc1Cl,0,100*,-2,4,-1,2
Cc1ccc(S(=O)(=O)N(C)C[C@H]2OCCCC[C@@H](C)Oc3ccc(NS(=O)(=O)c4cccs4)cc3C(=O)N([C@@H](C)CO)C[C@H]2C)cc1,/,/,-3,/,/,/
CCOC(=O)c1nnn(-c2nonc2-n2cccc2)c1C,-1,1,/,-1,1,3
Fc1cnc(Cl)nc1N1CCN(c2ccccc2)CC1,0,99*,1,-3,-1,-5
COc1ccc(C(=O)Nc2cccc3nc(C)ccc23)cc1OC,-2,-3,-1,-1,2,549*
CC(C)c1nnc(NC(=O)C2CCCCC2)s1,0,0,-1,3,/,31
COc1cccc(CN2[C@@H]3CNC[C@H]2C3c2ccc(-c3cccnc3)cc2)c1 (some centres undefined),/,/,0,/,/,/
COc1ccc(S(=O)(=O)N2CCN(C(=O)CN3C(=O)NC4(CCCC4)C3=O)CC2)cc1,1,-1,3,0,-2,-6
Cc1ccc(CNC(=O)CCCCn2c(=O)[nH]c3ccsc3c2=O)cc1,2,/,-2,-1,0,-12
Cc1ccc(NC(NC(=O)c2cccs2)C(Cl)(Cl)Cl)cc1C (centres undefined),-1,67,/,-4,-1,26
O=C(COC(=O)/C=C/c1ccc2ccccc2n1)NNC(=O)c1ccccc1,/,/,-2,-3,-2,/
Cc1ccc(NC(=O)CCNC(=O)c2ccco2)cc1,-2,-25,/,1,-3,-8
Cc1nc2cc(C(=O)O)ccc2s1,4,-1,/,0,24,-4
C[C@@H]1CN([C@@H](C)CO)C(=O)Cc2cc(NC(=O)Nc3ccccc3)ccc2O[C@H]1CN(C)CC1CCCCC1,/,/,0,/,/,/
COc1cc(/C=C(\C#N)C(=O)N2CCc3ccccc32)ccc1O,1,100*,4,5,7,241
Cc1ccc2[nH]c(C(=O)N3CCCC(Nc4ccc(F)cc4)C3)cc2c1 (centres undefined),0,-9,7,2,7,2
O=C(C[C@H]1C=C[C@H](NC(=O)c2ccc3c(c2)OCO3)[C@H](CO)O1)NCc1ccc(Cl)cc1,/,/,1,/,/,/
SMILES,CDK5 inh,ALR inh,CASP6 VEID inh,Glyco luc inh,NSD2 HMT inh,SUMO Mot1 rescue
CCCNC(=O)C[C@H]1CC[C@@H]2[C@H](COC[C@H](O)CN2C(=O)Nc2cccc(Cl)c2)O1,/,/,5,/,/,/
CCc1ccc(NC(=O)CSc2nc3ccsc3c(=O)n2CCC(=O)O)cc1,-6,2,-5,2,4,234
COc1ccc(-n2c(SCC(=O)Nc3ccccc3C)nc(O)c(Cc3ccccc3)c2=O)cc1,-2,88*,-2,/,-2,-9
CC(C)(C)c1nnc2sc(SCCN3C(=O)c4ccccc4C3=O)nn2c1=O,5,99*,/,1,-5,31
Cc1ccccc1OCCCC(=O)Nc1ccc2c(c1)OCO2,2,98*,-1,2,1,-8
CCn1c(SCC(=O)Nc2nc(C)cs2)nnc1C(NC(=O)c1ccccc1Cl)C(C)C (centres undefined),0,0,/,0,-3,-11
C[C@@H]1CN([C@@H](C)CO)C(=O)c2cc(NC(=O)C3CCCCC3)ccc2O[C@H]1CN(C)C(=O)Nc1cccc2ccccc12,/,/,-2,/,/,/
O=C(CSc1nc2ccccc2o1)Nc1nc2ccc(Br)cc2s1,-1,98*,/,3,0,7
O=C(c1cccs1)N1CCN(c2ccccc2)CC1,0,98*,0,-1,-1,210
Cc1ccc(S(=O)(=O)N(C)C[C@H]2Oc3ccc(NC(=O)C4CCCCC4)cc3C(=O)N([C@@H](C)CO)C[C@@H]2C)cc1,/,/,-2,/,/,/
CCOc1ccc2nc(SCC(=O)NC(=O)NCc3ccco3)sc2c1,-4,-15,/,0,-1,-16
COc1cc(CNc2ccc3[nH]c(=O)[nH]c3c2)ccc1OCc1ccc(F)cc1,2,89*,2,-4,11,-2
CCn1c(C)nc2cc(C(=O)N/N=C/c3ccc(N4CCOCC4)cc3)ccc21,-3,91*,2,-4,-6,-8
COC(=O)CSC1=NS(=O)(=O)c2ccccc21,0,100*,/,-6,/,-1
CCCCNS(=O)(=O)c1cc(-c2nn(C)c(=O)c3ccccc23)ccc1C,-2,-5,36*,-1,-2,-3
O=C(C1CCOCC1)N1CC(=O)N2[C@H](C1)[C@H](c1ccc(C#CC3CC3)cc1)[C@@H]2CO,/,/,-2,/,/,/
O=C(O)CCn1cc(-c2ccc(Cl)cc2)nc1-c1ccncc1,-2,77*,4,2,/,-13
CN(C)CCCN1c2ccccc2CCc2ccc(Cl)cc21,1,67,2,0,/,130
CCN(CC)c1ccc(NC(=O)C2CCCN(S(=O)(=O)c3cnc[nH]3)C2)c(C)c1 (centres undefined),0,101*,-2,-2,/,7
CCCS(=O)(=O)C(=C1NCCO1)S(=O)(=O)CCC,0,-4,/,1,1,351*
